FBW7 act – human FBW7 E3 ligase activation, primary screen; 650,000 tested, 0.13% active; AID 1259310; AlphaScreen FBW7–phospho-cyclin E peptide binding, activator screen; Q969H0; normalized activity (activation), % at 26.1 µM; in the data active = normalized activity above about 1.9%;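 note: purified mutant Fbw7 with reduced substrate affinity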
TEAD-YAP inh – TEAD-YAP interaction inhibition. HEK-TIYL cells, TEAD-Gal4/YAP UAS-luciferase luminescence. inhibition, % at 9.12 µM. 640,000 tested, 1.4% active. AID 1259422; in the data active = inhibition above about 32%;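 note: 0% = median of test compound wells and 100% = reference inhibitor wells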
GPR151 ag – activates the human receptor GPR151. 650,000 tested, 1% active. activation, % at 11.2 µM. PathHunter beta-arrestin GPR151 cells, luminescence; in the data active = activation above about 4.9%;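 note: 0% = median of compound wells and 100% = cells with positive control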
Target sequence (Q8TDV0 whole entry, looked up): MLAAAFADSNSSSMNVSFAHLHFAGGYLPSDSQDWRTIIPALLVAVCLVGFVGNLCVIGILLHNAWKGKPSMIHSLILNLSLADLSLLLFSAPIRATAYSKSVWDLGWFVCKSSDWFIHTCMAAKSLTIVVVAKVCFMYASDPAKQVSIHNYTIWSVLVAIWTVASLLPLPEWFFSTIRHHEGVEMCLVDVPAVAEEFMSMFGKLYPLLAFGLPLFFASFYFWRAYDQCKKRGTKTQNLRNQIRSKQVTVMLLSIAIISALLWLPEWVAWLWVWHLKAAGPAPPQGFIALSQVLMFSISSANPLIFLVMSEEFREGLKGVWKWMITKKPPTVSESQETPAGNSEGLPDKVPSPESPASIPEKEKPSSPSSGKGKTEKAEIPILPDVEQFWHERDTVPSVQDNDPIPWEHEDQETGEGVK
MITF inh – human MITF inhibition, primary screen; AlphaScreen MITF homodimerization, bead proximity signal; O75030; 650,000 tested, 0.91% active; inhibition, % at 2.6 µM; in the data active = inhibition above about 50%;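 note: 0% = vehicle wells with protein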
MITF confirm – confirmation of human MITF inhibitors | AlphaScreen MITF homodimerization, biotin/His-MITF beads | shares compounds with MITF inh | AID 1259372 | inhibition, % at 2.6 µM | 4,700 tested, 16% active;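 active = inhibition above a cutoff derived from the DMSO control wells, cut at about 28% in these data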;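 note: 0% = MITF dimer wells with DMSO only; inhibitors lower the bead chemiluminescence by keeping MITF from dimerizing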
AlphaScreen DR – AlphaScreen optical interference, dose response counter-screen; shares compounds with MITF inh; AlphaScreen optical interference counterscreen, cell-free; IC50, µM; 480 tested, 6% active; call rule not given here
AlphaScreen intf2 – optically interferes with AlphaScreen signal; shares compounds with MITF inh; LysRS AlphaScreen counterscreen, signal interference, triplicate; inhibition, % at 2.6 µM; 4,700 tested, 7.6% active; AID 1259376;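 active = inhibition above a cutoff derived from the DMSO control wells, cut at about 30% in these data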
The depositor's hits bear a star; . = not tested or not shown. Rows were chosen to be rich in hits. Some 3.4% of all compounds tested hit in one or more screens of this group.

SMILES | FBW7 act | TEAD-YAP inh | GPR151 ag | MITF inh | MITF confirm | AlphaScreen intf2 | others
CC(C)n1ccc(C(=O)NCc2cn3ccccc3n2)n1 | 0.0 | -1.1 | -0.1 | -2.4 | . | .
COc1cccc(/C=N/Nc2nnc(C)n2N)c1O | -0.3 | -1.0 | -1.0 | 11.1 | . | .
Cc1cc(C(=O)N2CCC(C(=O)N(C)C(c3ccc(F)cc3)c3ccccn3)CC2)no1 (stereo not given) | 0.1 | -3.6 | -1.1 | -3.8 | . | .
C/C(=N\Nc1nc2ccccc2o1)c1ccccn1 | -0.9 | -9.4 | -1.8 | 55.0* | 3.5 | 3.3
Cc1ccc(S(=O)(=O)CCC(=O)OCc2ccc([N+](=O)[O-])cc2)cc1 | 0.0 | -4.0 | 1.5 | 15.2 | . | .
O=C(CN1CCCCCCC1)N/N=C/c1ccc(F)c(Br)c1 | 0.2 | -9.5 | -0.8 | 57.1* | 3.3 | 0.9
O=C(NCC(c1cccs1)N1CCOCC1)c1ccc([N+](=O)[O-])o1 (stereo not given) | -0.1 | 54.8* | 1.0 | 3.2 | . | .
COc1ccc(Cl)cc1N1CC(C(=O)Nc2nnc(C)s2)CC1=O (stereo not given) | 0.2 | -6.2 | -0.7 | 13.2 | . | .
CCN(CC)C(=S)NC(=O)/C=C/c1ccco1 | 0.2 | -13.1 | 1.2 | 52.0* | 72.6* | 1.2 | AlphaScreen DR=>6.48
Cc1cc(S(=O)(=O)N2CCN(Cc3ccc(Cl)cc3)CC2)ccc1-n1cnnn1 | -0.1 | 10.5 | -0.3 | 60.0* | 12.9 | 9.8
Cc1nc(CNc2nncc(-c3ccc(C(F)(F)F)cc3)n2)cs1 | -0.1 | -4.7 | -0.7 | 1.9 | . | .
COc1cc(CN2CCN(c3ccccc3F)CC2)c([N+](=O)[O-])cc1OC | 0.1 | -2.5 | -0.4 | 64.3* | 12.0 | 6.0
Clc1nc(N2CCOCC2)nc(N(c2ccccc2)c2ccccc2)n1 | 0.0 | 6.2 | -2.1 | 17.1 | . | .
O=C(Cn1c(-c2ccccc2)noc1=O)Nc1ccc(N2CCCCCC2)cc1 | -0.6 | 12.9 | 1.4 | 54.1* | 15.3 | 16.6
CCOC(=O)C1=NN(C(=O)Cc2ccccc2)C(O)(C(C)(C)C)C1 (stereo not given) | 0.3 | 12.9 | 0.1 | -5.8 | . | .
CN1CCN(C2CCN(C(=O)c3ccc(F)cc3)CC2)CC1 | 0.1 | -5.0 | 0.1 | 57.5* | 0.5 | 0.3
Nc1nc(NCc2ccccc2)cc(-c2csc3ccccc23)n1 | 0.2 | 1.7 | 0.1 | 8.5 | . | .
C/C(=N/NC(=O)c1ccc(O)cc1)c1cccs1 | 0.4 | -28.8 | -0.1 | 17.7 | . | .
CCOC(=O)N1CCc2c(sc(NC(C)=O)c2C#N)C1 | 0.0 | 9.0 | -1.5 | -2.0 | . | .
CC(C)(C)C1=Nc2ccccc2NC(=O)C1 | 0.2 | -3.8 | -0.2 | 13.1 | . | .
CCN1CCN(CCCOc2ccc3c(c2)CCC3)CC1 | 0.1 | 6.3 | 0.1 | 61.2* | 4.5 | 4.8
CCOc1cc(CN2CCN(Cc3ccc(Cl)cc3)CC2)ccc1OC | -0.2 | -4.3 | -0.8 | 61.3* | 6.1 | 9.1
COc1cc(OC)c(OC)cc1CN1CCN(C(=O)c2ccncc2)CC1 | -0.1 | 6.5 | -1.1 | 56.4* | -5.6 | 4.5
O=C(Nc1ccc(-c2ccccc2)cc1)c1ccc(C(=O)Nc2ccc(-c3ccccc3)cc2)cc1 | -0.1 | 2.4 | 0.3 | 8.3 | . | .
O=C(Nc1ccc(N2CCOCC2)cc1)c1cccc(-n2ncc3c2CCNC3)c1 | -0.2 | -0.3 | 0.3 | 1.0 | . | .
SMILES | FBW7 act | TEAD-YAP inh | GPR151 ag | MITF inh | MITF confirm | AlphaScreen intf2 | others
COc1cc(CN2CCC(N3CCCC3)CC2)cc(OC)c1OC | -0.1 | 2.5 | -0.1 | 58.3* | -6.0 | -5.9
Cc1nc([N+](=O)[O-])cn1CC(=O)Nc1ccc(F)c(Cl)c1 | 0.2 | 12.5 | 2.1 | 52.6* | -6.2 | -3.8
O=C(c1cn(-c2ccccc2)nc1-c1ccc2c(c1)OCCO2)N1CCOCC1 | 0.0 | -5.2 | 0.1 | 58.0* | 1.4 | 14.3
CCCCC[C@H](O)/C=C/[C@H]1[C@H](O)CC(=O)[C@@H]1CCCCC(=O)O | . | . | -3.2 | 12.4 | . | .
O=C(NCc1cccs1)c1ccc(CNS(=O)(=O)c2ccc(F)cc2)cc1 | 0.1 | -2.5 | -0.3 | 0.0 | . | .
O=C1[C@@H]2C[C@H](NCc3cccc(Cl)c3)CN2C(=O)[C@H]2CCCN12 | 0.9 | 8.6 | 1.3 | 15.8 | . | .
CCC(=O)Nc1c2c(nc3c1CCC3)CCCC2 | 0.1 | -3.2 | -1.4 | 7.8 | . | .
COc1ccc(C(CC(=O)O)NC(=O)COc2ccccc2)cc1OC (stereo not given) | 0.1 | -4.8 | -1.2 | -11.2 | . | .
COC(CNS(=O)(=O)c1ccc(S(=O)(=O)NCC(C)C)cc1)OC | -0.2 | -9.2 | 1.2 | 3.6 | . | .
COc1cccc(OC)c1C(=O)Nc1ccc(Br)c2cccnc12 | 0.0 | 2.1 | -1.1 | 5.7 | . | .
CC1(C)CC(N2COc3c(cc(Cl)c4cccnc34)C2)CC(C)(C)N1 | -0.3 | 40.3* | -1.0 | 52.0* | 68.0* | 99.9*
COc1ccc(C2Nc3ccc(C(=O)c4ccccc4)cc3NC3=C2C(=O)CC(C)(C)C3)cc1 (stereo not given) | 0.1 | 15.5 | -0.5 | 8.0 | . | .
COc1cc(/C=N/N=C2\NC(=O)C(CC(=O)O)S2)ccc1OCc1ccc(C)cc1 (stereo not given) | 0.2 | -40.4 | -1.3 | 65.7* | 44.9* | 3.6 | AlphaScreen DR=>6.48
CC1=NN2C(=N)/C(=C\c3ccc(SCc4ccco4)o3)C(=O)N=C2S1 | -0.5 | 12.0 | 0.1 | 11.9 | . | .
CC(c1ccccc1)c1ccc(O)c(O)c1 (stereo not given) | -0.5 | -4.8 | -2.2 | -5.6 | . | .
CC(=O)c1ccc(NC(=O)CSc2nnc3[nH]c(=O)c(C)c(C)n23)cc1 | 0.0 | 6.4 | -1.0 | 56.3* | 13.2 | 8.5
CSc1ccc(CN2CCN(C(=O)c3ccc(F)cc3)CC2)cc1 | 0.6 | 44.0* | -1.3 | 54.7* | 6.7 | 12.4
CCOc1ccc(-c2nnc(SCC(=O)NC3CCCCC3)o2)cc1 | -0.2 | -2.1 | -1.2 | 2.7 | . | .
Cc1ccc(C)c(Cn2c(NCCNC(=O)C3CCC3)nc3c2c(=O)n(C)c(=O)n3C)c1 | -0.1 | 8.1 | 0.0 | 73.1* | 3.7 | 13.1
O=c1[nH]cccc1-c1ccc(Nc2nccc(-c3ccc4nc(C5CC5)[nH]c(=O)c4c3)n2)cc1 | 0.3 | 4.3 | -0.1 | 64.4* | 62.0* | -90.3 | AlphaScreen DR=>6.48
CN1CCN(CC(=O)Nc2ccc(N3CCCCCC3)cc2)CC1 | -0.3 | -2.6 | 0.2 | 55.4* | -12.6 | 37.2*
Oc1ccc(CCNc2nc(Nc3ccccc3)nc3c2ncn3-c2ccccc2)cc1 | 0.0 | 13.2 | -1.6 | -0.7 | . | .
CN(C)N1C(N)=C(C#N)C(c2ccccc2Cl)C2=C1CCCC2=O (stereo not given) | 0.1 | 4.8 | -1.6 | 11.1 | . | .
O=C(NNC(=S)NCC1CCCO1)c1ccccn1 (stereo not given) | -1.6 | 23.1 | 1.2 | 117.8* | 116.3* | 100.3*
CSc1ccc(CN2CCOc3ccc(CN4CCN(C(C)=O)CC4)cc3C2)cc1 | 0.0 | 36.6* | 1.0 | 88.5* | 3.3 | -1.7
CC1CCN(Cc2ccccc2CO)CC1 | 0.0 | -7.6 | -0.1 | -0.8 | . | .
COc1ccc(-c2c(F)ccc3cnc(Nc4ccc(-n5cnc(N6CCOCC6)n5)cc4)nc23)cc1F | 0.5 | -9.8 | -0.1 | 56.0* | 21.2 | 25.7
CCCC(CCC)C(=O)Nc1cccnc1 | -0.1 | 1.9 | 0.3 | -12.0 | . | .
